# SW480 rerep – A quantitative high throughput screen for small molecules that induce DNA re-replication in SW480 colon adenocarcinoma cells; AID 624297, 2012; Potency, µM (top dose mostly 46.1 µM), inactives show at the highest dose re-replication activation, hits mostly activators; 340,000 tested, 1.8% active; SW480 DNA re-replication, Hoechst DNA content imaging, 48 h; also: % of control where 0% means no effect; nearly all actives have a fitted effect of over 55% in size
#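 Compounds, transferred as 23 nL by pin tool, were incubated with cells for 48 hr; DNA content per nucleus was then quantified by Hoechst staining and fluorescence plate imaging.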
# MCF10A rerep – A quantitative high throughput screen for small molecules that induce DNA re-replication in MCF 10a normal breast cells; 350,000 tested, 2.9% active; MCF 10A DNA re-replication, Hoechst nuclear intensity, 48 h; Potency, µM (top dose mostly 46.1 µM), inactives show at the highest dose activity, positive = re-replication, hits mostly activators; also: % of control where 0% means no effect; nearly all actives have a fitted effect of over 50% in size
# KB-V1 MDR tox – qHTS assay for MDR1-selective chemotherapeutics: Primary screen using the drug-selected MDR subline cells KB-V1. AID 1347076, 2019. Potency, µM (highest dose often 46.1 µM), actives largely listed as cytotoxic. KB-V1 MDR cells viability, CellTiter-Glo, 72 h. 400,000 tested, 3.4% active; also: % is scaled to controls: 0 for no effect and ±100 for the full control effect; nearly all actives have a fitted effect of over 60% in size
#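 KB-V1, DMEM (no phenol red) + 10% FBS; cpd pin-transferred, titration series; 72 h, 37 degrees C; CellTiter-Glo, luminescence. Data normalized, curve-fit.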
# KB-3-1 cytotox – qHTS assay for MDR1-selective chemotherapeutics: Primary screen using the parental adenocarcinoma cell KB-3-1; Potency, µM (top dose mostly 46.1 µM), actives largely listed as cytotoxic; KB-3-1 viability, CellTiter-Glo ATP luminescence, 72 h; 400,000 tested, 1.4% active; also: % is scaled to controls: 0 for no effect and ±100 for the full control effect; nearly all actives have a fitted effect of over 60% in size
#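 Cytotoxicity measured as CellTiter-Glo luminescence after 72 h at 37 C. Compound titrations were pinned onto drug-naive KB-3-1 parental adenocarcinoma cells grown in DMEM with 10% FBS, and normalized data fitted to concentration-response curves.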
# ELG1 repair inh – qHTS screen for small molecules that inhibit ELG1-dependent DNA repair in human embryonic kidney (HEK293T) cells expressing luciferase-tagged ELG1. HEK293T ELG1-luciferase reporter, luminescence, 16 h; DNA damage induced by 5-fluorouridine. 330,000 tested, 2.3% active. Potency, µM (highest dose often 46.1 µM), without a hit: at the highest dose activity change, negative = inhibition, actives largely listed as inhibitors; also: % is scaled to controls: 0 for no effect and ±100 for the full control effect; nearly all actives have a fitted effect of over 55% in size
#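 Quantitative HTS, concentration-response format. 2,000 cells/well co-treated with 5-fluorouridine and compound, 16 hr in 5% CO2 at 37 °C; ONE-Glo luminescence read after 30 min.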
# The depositor's hits bear a star; i = inactive; ? = inconclusive; nt = no result shown. Most compounds without a hit are left out; they make up all but 8.2% or so of the library. Calls follow the shape of the dose curve; as a rule, active = well fitted curve in the direction sought with a large enough effect; inconclusive = small, poorly fitted or top-dose-only effect, or another doubt; inactive = no such curve, though single readings can be large; an effect the other way counts as inactive or inconclusive. Potency is read from the fitted curve at half-maximal effect.
SMILES,SW480 rerep,MCF10A rerep,KB-V1 MDR tox,KB-3-1 cytotox,ELG1 repair inh
CCOc1ccc(C(=O)NC(C)CCc2ccccc2)cc1 (centres undefined),12.5%,5.2%,i,i,?
COc1ccc(Cn2cccc(NC(=O)Nc3cccc(C#N)c3)c2=O)cc1,?,?,4.11µM*,i,?
COc1ccccc1C(=O)NCC(=O)OCC(=O)N(CC(C)C)c1c(N)n(Cc2ccccc2)c(=O)[nH]c1=O,2.2%,7.6%,i,i,-2.1%
CC(C)n1c(CN(C)Cc2ccccc2)nc2c1c(=O)n(C)c(=O)n2C,-4.6%,?,?,i,4.11µM*
CCN(CC)CCNC(=O)c1c(O)c2cccc3c2n(c1=O)CCC3,?,20.6%,0.731µM*,i,22.1%
Nc1ccn(C2C=CC(CO)O2)c(=O)n1 (centres undefined),nt,nt,i,nt,nt
O=C1Oc2ccccc2C(=O)C1C(CC(O)c1ccc(-c2ccc(Br)cc2)cc1)c1ccccc1 (centres undefined),-3.0%,29.9µM*,nt,nt,nt
O=C(CN(C(=O)CCC(=O)Nc1nccs1)c1cccc(F)c1)NCc1ccccc1,-2.7%,6.2%,i,i,10.0%
CN(C)c1ccc(/C=C2\C=Cc3ccccc32)cc1F,nt,nt,i,i,nt
COc1ccc2nc(N)sc2c1,-11.7%,0.1%,i,?,?
N#Cc1cccc(NC(=O)c2cc(C3CCCCN3S(=O)(=O)c3ccccc3)on2)c1 (centres undefined),nt,nt,?,i,nt
O=C(COc1ccc(CNC[C@H]2O[C@@H](n3ccc(=O)[nH]c3=O)[C@H](O)[C@@H]2O)cc1)Nc1ccccn1,nt,nt,i,i,nt
Cc1cc(C(=O)CCl)c(C)n1CCc1ccccc1,?,-8.1%,?,?,9.2%
CC(=O)c1ccccc1C(=O)N1CCCC(CCC(=O)N2CCN(c3ccccn3)CC2)C1 (centres undefined),-6.2%,13.0%,i,i,23.1µM*
COC(=O)c1ccccc1S(=O)(=O)N1CCC(c2nc3ccccc3o2)CC1,-6.2%,8.7%,11.6µM*,i,?
CCCCc1cc(=O)oc2cc(C)cc(OCC(=O)N3C[C@H]4C[C@@H](C3)c3cccc(=O)n3C4)c12,1.84µM*,?,i,?,0.0%
CCc1ccccc1NCC(=O)Nc1ccc(Cl)c(C(F)(F)F)c1,?,?,20.6µM*,?,-3.1%
Clc1ccc(-c2nnc(CSc3nnc(-c4cccs4)n3Cc3ccccc3)o2)cc1,2.4%,?,?,?,-17.5%
O=C(O)c1ccc(NC2=C(Cl)C(=O)c3ccccc3C2=O)cc1,?,?,i,?,?
O=C(COc1ccccc1Cl)Nc1ccc2c(c1)C(=O)NC2=O,29.9%,5.3%,i,i,-18.7%
Cc1ccc(-c2nc(CNC(=O)c3ccco3)cs2)cc1,-1.3%,-52.8%,i,i,?
Cc1ccc(-c2csc(/C=C3/SC(C)C(=O)N3CC(=O)Nc3ccccc3F)n2)cc1 (centres undefined),?,20.6µM*,i,i,nt
O=C(Nc1ccc(CN2CCOCC2)cc1)c1ccc(-c2ccc(Br)cc2)o1,?,?,20.6µM*,i,18.4µM*
CC(=O)C1=C(C)NC(SCC(N)=O)=C(C#N)C1c1cccnc1 (centres undefined),-2.4%,20.6µM*,i,i,13.5%
CCOC(=O)C1(Cc2ccccc2C#N)CCCCC1=O (centres undefined),-4.5%,4.2%,i,i,nt
SMILES,SW480 rerep,MCF10A rerep,KB-V1 MDR tox,KB-3-1 cytotox,ELG1 repair inh
COc1cc(NC(=O)CSc2nc3nc(C)c(Cc4ccc(C)cc4)c(C)n3n2)cc(OC)c1,nt,nt,i,i,nt
O=C(Nc1cc(-c2nc3ccccc3s2)ccc1Cl)c1ccc2c(c1)OCO2,-10.1%,9.2µM*,i,i,?
CC(=NNC(=S)N1CCCCCC1)c1cccc2cccnc12,?,6.51µM*,3.66µM*,?,nt
COc1ccc(CC2(CO)COc3ccccc3C2=O)cc1 (centres undefined),16.4µM*,?,13µM*,?,nt
O=c1n(Cc2ccccc2)c(O)c2n1Cc1ccccc1N=C2c1ccccc1,nt,nt,i,i,nt
CCCCOCCCNC(=O)C[C@@H]1C[C@@]2(C(=O)OCC)CCCC=C2N(Cc2cccc3ccccc23)C1=O,nt,nt,18.4µM*,?,nt
CCOC(=O)Cc1csc(SCC(=O)NC2CCS(=O)(=O)C2)n1 (centres undefined),-16.9%,20.1%,i,i,6.1%
CC(=O)OC1CC(c2cc(C(C)(C)C)c(O)c(C(C)(C)C)c2)=NO1 (centres undefined),14.6µM*,?,?,i,0.0%
COCCn1c(SCC(=O)NN2C(=O)NC(C)(c3ccccc3)C2=O)nnc1-c1ccncc1 (centres undefined),-0.2%,0.1%,?,i,?
CC(C)NC(=O)C1(C)CCCN1C(=O)c1ccccc1Br (centres undefined),nt,nt,i,i,nt
COCCNC(=O)c1cccc(OC2CCN(C(C)COc3ccccc3)CC2)c1 (centres undefined),-34.1%,1.84µM*,i,i,13.4%
COc1ccc(/C=C/c2ccnc3ccccc23)c(OC)c1,nt,nt,i,?,nt
Cc1ccccc1C(=O)NNc1ncnc2c1cnn2-c1cccc(Cl)c1,nt,nt,i,i,nt
CCOC(=O)N/N=C/c1cn(CCCOc2ccccc2)c2ccccc12,?,12.1%,?,i,?
O=C(COc1cc2oc(=O)c3c(c2cc1Cl)CCC3)NCCCn1ccnc1,-8.2%,23.1µM*,i,i,15.7%
CN(C)C(=O)c1ccc(NC(=O)c2ccc(-c3ccc(Cl)cc3)o2)cc1,23.8%,28.4%,20.6µM*,i,-17.3%
CC(C)C[C@H](NC(=O)c1nc[nH]c1C(=O)N[C@@H](CCCCNC(=O)OC(C)(C)C)C(=O)OC(C)(C)C)C(=O)OC(C)(C)C,?,-0.1%,?,16.4µM*,?
COc1nc(Nc2ccc(OC)c(Cl)c2)nc(OC)n1,-5.4%,2.3%,18.4µM*,?,14.6%
CCNc1ccc(C(=O)OCC)cc1NC(=O)c1cccc(S(=O)(=O)N(C)c2ccccc2)c1,1.1%,0.5%,i,i,7.31µM*
C=CCOc1cccc(/C=C2\C(=O)N(Cc3ccc(C)cc3)C(C)=C2C(=O)OC)c1,?,16.4µM*,i,?,?
Cc1ccc(NS(=O)(=O)c2ccc(C(=O)N3CCCCCC3)cc2)cc1,1.8%,4.0%,4.61µM*,?,-5.7%

# High-throughput results as filed in PubChem.
